Results as given in PubChem BioAssay (Tox21).
Unmarked numbers belong to inactive results. Inconclusive results are not listed. Entries that show only a call come without a potency. Activity calls are given as the source filed them. Unless noted, calls come from the whole dose curve; as a rule, active = well fitted curve in the direction sought with a large enough effect in the repeat runs; inconclusive = weak or mixed curves; inactive = no such curve, though single readings can be large; an effect the other way counts as inactive or inconclusive.

Experiments:
[1] = qHTS assay to identify small molecule agonists of the estrogen receptor alpha (ER-alpha) signaling pathway in the presence of an antagonist - cell viability counter screen (AID 1259386);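 note: cells exposed to compounds for 22 h at 37 °C before the viability read; nearly all actives have a fitted effect of over 30% in size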; note: potency is the fitted concentration of half-maximal effect; for activity change, negative = cytotoxicity: series mostly up to about 92 µM
Summary of the method: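 The test measures whether compounds kill ER-alpha reporter cells (VM7Luc4E2) under antagonist co-treatment (ICI-182,780, 10.0nM). Fluorescence from CellTiter-Fluor is read after a 22hr exposure.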

[2] = target: Progesterone receptor (Homo sapiens) (UniProt P06401); assay: qHTS assay to identify small molecule agonists of the progesterone receptor (PR) signaling pathway (AID 1346784; calls by dose curve; note: nearly all actives have a fitted effect of over 30% in size)
Sequence of Progesterone receptor (Homo sapiens) (P06401 whole entry, looked up): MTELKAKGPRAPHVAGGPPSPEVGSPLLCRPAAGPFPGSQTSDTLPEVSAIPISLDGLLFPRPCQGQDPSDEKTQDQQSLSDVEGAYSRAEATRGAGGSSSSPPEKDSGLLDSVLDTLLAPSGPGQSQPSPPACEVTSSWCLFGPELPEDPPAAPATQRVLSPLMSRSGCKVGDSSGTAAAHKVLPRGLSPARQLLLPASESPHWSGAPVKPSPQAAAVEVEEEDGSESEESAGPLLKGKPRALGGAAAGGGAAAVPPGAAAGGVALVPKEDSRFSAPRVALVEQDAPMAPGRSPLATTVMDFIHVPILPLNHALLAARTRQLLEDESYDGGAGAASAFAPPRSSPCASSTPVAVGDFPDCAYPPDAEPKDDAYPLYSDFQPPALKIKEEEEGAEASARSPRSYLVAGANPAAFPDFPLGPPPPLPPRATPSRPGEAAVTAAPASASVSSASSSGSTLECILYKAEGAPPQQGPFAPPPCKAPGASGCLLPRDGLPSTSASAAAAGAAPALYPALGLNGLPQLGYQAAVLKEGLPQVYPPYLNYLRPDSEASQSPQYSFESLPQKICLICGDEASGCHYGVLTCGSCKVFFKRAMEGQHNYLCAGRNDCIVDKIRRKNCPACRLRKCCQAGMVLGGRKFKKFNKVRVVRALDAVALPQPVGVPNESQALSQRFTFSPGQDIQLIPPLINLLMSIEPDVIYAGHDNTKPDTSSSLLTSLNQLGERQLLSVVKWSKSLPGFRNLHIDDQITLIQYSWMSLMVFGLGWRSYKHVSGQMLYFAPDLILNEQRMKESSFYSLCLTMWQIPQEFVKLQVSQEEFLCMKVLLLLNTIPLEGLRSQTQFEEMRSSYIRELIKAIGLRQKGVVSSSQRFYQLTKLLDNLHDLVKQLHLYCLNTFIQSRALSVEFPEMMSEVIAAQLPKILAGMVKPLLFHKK
Summary of the method: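 PR-UAS-bla HEK 293T cells (beta-lactamase reporter under UAS) in 2% charcoal-stripped FBS, dosed with 23 nL compound after 6 hr, incubated 16hr at 37C. LiveBLAzer B/G FRET substrate added, fluorescence read after 2 hours.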

[3] = target: Progesterone receptor (Homo sapiens) (UniProt P06401); assay: qHTS assay to identify small molecule antagonists of the progesterone receptor (PR) signaling pathway (AID 1346795; active = well fitted inhibition curve with a large enough effect in the signal ratio in the repeat runs, not every such curve was filed as active; the % refers to the signal ratio; note: potency is the fitted concentration of half-maximal effect)
Summary of the method: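 PR-UAS-bla HEK293T cells with beta-lactamase reporter under UAS control, in 2% charcoal-stripped FBS, treated with compounds plus 1 nM promegestone (R5020, final) for 16 hr at 37C. Read-out: FRET beta-lactamase substrate fluorescence after 2 hr at room temperature.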

[4] = qHTS assay to identify small molecule antagonists of the progesterone receptor (PR) signaling pathway - cell viability counter screen (AID 1346798); note: nearly all actives have a fitted effect of over 50% in size; note: potency is the fitted concentration of half-maximal effect; for activity change, negative = cytotoxicity: series mostly up to about 92 µM
Summary of the method: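 PR-UAS-bla HEK293T cells, 3,000/well in 2% charcoal-stripped FBS medium, dosed with compounds plus R5020 agonist and incubated 16 h at 37C. Viability then measured in the same wells by CellTiter-Glo luminescence after 30 min at RT.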

[5] = qHTS assay to identify small molecule agonists of the progesterone receptor (PR) signaling pathway - cell viability counter screen (AID 1346799; calls by dose curve; note: nearly all actives have a fitted effect of over 45% in size; note: potency is the fitted concentration of half-maximal effect)
Summary of the method: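 Counter screen in the PR-UAS-bla HEK293T wells (2% charcoal-stripped FBS, 16 h compound exposure at 37 C) after the bla read. CellTiter-Glo added, 30 min at room temperature, luminescence read as cell viability.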

[6] = qHTS assay to identify small molecule antagonists of the TGF-beta/Smad signaling pathway - cell viability counter screen (AID 1346824); note: nearly all actives have a fitted effect of over 50% in size
Summary of the method: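 SBE-bla HEK 293T cells were plated overnight at 37 C, then given compounds in DMSO plus TGF-beta1 (added as 0.25 ng/mL solution) for 5 hr. After the bla read, CellTiter-Glo was added to the same wells and luminescence read after 30 min at room temperature.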

[7] = qHTS assay to identify small molecule agonists of the TGF-beta/Smad signaling pathway - cell viability counter screen (AID 1346829); note: top concentration of the series differs between compounds; nearly all actives have a fitted effect of over 45% in size
Summary of the method: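 After overnight seating at 37 C and 5% CO2, reporter cells got compounds for 5 hr and FRET substrate for 2 hr; cell viability then came from CellTiter-Glo luminescence.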

[8] = target: Thyrotropin-releasing hormone receptor (Homo sapiens) (UniProt P34981); assay: qHTS assay to identify small molecule antagonists of the thyrotropin-releasing hormone receptor (TRHR) signaling pathway (AID 1346877; active = well fitted inhibition curve with a large enough effect in the repeat runs, not every such curve was filed as active; note: potency is the fitted concentration of half-maximal effect)
Sequence of Thyrotropin-releasing hormone receptor (Homo sapiens) (P34981 whole entry, looked up): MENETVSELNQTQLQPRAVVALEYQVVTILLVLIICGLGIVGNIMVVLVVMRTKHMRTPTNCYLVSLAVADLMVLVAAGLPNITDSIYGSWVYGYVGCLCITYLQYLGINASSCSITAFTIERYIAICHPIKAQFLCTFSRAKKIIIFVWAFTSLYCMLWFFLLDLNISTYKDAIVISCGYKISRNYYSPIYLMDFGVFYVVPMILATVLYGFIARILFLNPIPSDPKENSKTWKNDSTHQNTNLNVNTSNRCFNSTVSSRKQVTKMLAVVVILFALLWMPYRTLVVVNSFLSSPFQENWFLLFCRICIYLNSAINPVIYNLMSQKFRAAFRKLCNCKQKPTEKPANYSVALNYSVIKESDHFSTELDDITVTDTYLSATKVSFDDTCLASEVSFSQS
Summary of the method: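 Overnight-plated (18 h, 37 °C) HEK293 cells expressing TRHR were dye-loaded 2 h, treated with compound, then stimulated with TRH at 1 nM final. Fluorescence intensity was captured every second for 3 min.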

[9] = target: Thyrotropin-releasing hormone receptor (Homo sapiens) (UniProt P34981); assay: qHTS assay to identify small molecule agonists of the thyrotropin-releasing hormone receptor (TRHR) signaling pathway (AID 1346891; calls by dose curve; note: series mostly up to about 58 µM)
Summary of the method: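 HEK293 cells expressing TRHR plated 18 h at 37 C/5% CO2, calcium dye-loaded 2 h at 37 C, then compound added (agonist mode); kinetic calcium fluorescence read 3 min at 1 s intervals; 15 concentrations in triplicate.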

[10] = qHTS assay to identify small molecule agonists of the TGF-beta/Smad signaling pathway (AID 1346859; active = well fitted activation curve with a large enough effect in the signal ratio in the repeat runs, not every such curve was filed as active; the % refers to the signal ratio; note: series mostly up to about 77 µM)
Summary of the method: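 SBE-bla HEK293T cells plated overnight, then compound exposure for 5 h at 37 C. Beta-lactamase reporter read with LiveBLAzer B/G FRET substrate after 2 h at room temperature, fluorescence at 405 nm excitation, 460/530 nm emission.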

With `Nc1c(Cl)cc(Cl)cc1Cl` the Potency [1] was “inactive”, the Potency [2] was “inactive” and the Potency [3] was “inactive”. For the same molecule, the Potency [4] was “inactive”, the Potency [5] was “inactive” and the Potency [6] was “inactive”. For the same molecule, the Potency [7] was “inactive”, the Potency [8] was “inactive” and the Potency [9] was “inactive”.
With `CCCCCCCCCCCCCCCC[N+](C)(C)CCN(Cc1ccc(OC)cc1)c1ncccn1` the Potency [1] was “inactive”, the Potency [2] was “inactive” and the Potency [3] was “inactive”. The Potency [4] was 29.8 µM (active), the Potency [5] was 21.1 µM (active) and the Potency [10] was “inactive”. The Potency [8] was “inactive” and the Potency [9] was “inactive”.
`CC(NN)c1ccccc1` (centres undefined) gave an activity change, negative = cytotoxicity [1] of -1.38% [at 19 µM], an activation [2] of -0.517% [at 19 µM] and an activity change, negative = inhibition [3] of -2.01% [at 18.9 µM]. For the same molecule, the activity change, negative = cytotoxicity [4] was 0.118% [at 18.9 µM], the activity change, negative = cytotoxicity [5] was -7.08% [at 19 µM] and the viability change, negative = cytotoxic [6] was 2.36% [at 15.8 µM]. It also gave an activity change, negative = cytotoxicity [7] of -16.9% [at 15.8 µM] and an activation [10] of 1.03% [at 15.8 µM].
For `CC(=O)SC[C@@H](Cc1ccccc1)C(=O)NCC(=O)OCc1ccccc1`, the Potency [1] was “inactive”, the Potency [2] was “inactive” and the Potency [3] was “inactive”. The Potency [4] was “inactive”, the Potency [5] was “inactive” and the Potency [6] was “inactive”. For the same molecule, the Potency [7] was “inactive”.
In the case of `Cc1cccc(S(=O)(=O)O)c1C`, the Potency [1] is reported as “inactive”, the Potency [2] is reported as “inactive” and the Potency [3] is reported as “inactive”. For the same molecule, the Potency [4] was “inactive”, the Potency [5] was “inactive” and the Potency [6] was “inactive”. The Potency [7] was “inactive”, the Potency [10] was “inactive” and the Potency [8] was “inactive”. For the same molecule, the Potency [9] was “inactive”.
In the case of `CC(C)(C)NC(=O)[C@@H]1C[C@@H]2CCCC[C@@H]2CN1C[C@@H](O)[C@H](Cc1ccccc1)NC(=O)[C@H](CC(N)=O)NC(=O)c1ccc2ccccc2n1`, the Potency [1] is reported as 49.2 µM (active), the Potency [2] is reported as “inactive” and the Potency [3] is reported as 49.2 µM (active). The Potency [4] was 55.2 µM (active) and the Potency [5] was 39.1 µM (active).
For `CCC(C)(C)C1CCCCC1OC(C)=O` (centres undefined), the Potency [1] was “inactive”, the Potency [2] was “inactive” and the Potency [3] was “inactive”. The Potency [4] was “inactive”, the Potency [5] was “inactive” and the Potency [6] was “inactive”. The Potency [7] was “inactive”, the Potency [10] was “inactive” and the Potency [8] was “inactive”. The Potency [9] was “inactive”.
For `O=C(O)c1ccc(Cl)c(Cl)c1`, the Potency [1] was “inactive”, the Potency [2] was “inactive” and the Potency [3] was “inactive”. For the same molecule, the Potency [4] was “inactive”, the Potency [6] was “inactive” and the Potency [7] was “inactive”.
For `Cc1onc(-c2c(Cl)cccc2Cl)c1C(=O)N[C@@H]1C(=O)N2[C@@H]1SC(C)(C)[C@@H]2C(=O)O`, the Potency [1] was “inactive”, the Potency [2] was “inactive” and the Potency [3] was “inactive”. For the same molecule, the Potency [4] was “inactive”, the Potency [5] was “inactive” and the Potency [6] was “inactive”. The Potency [7] was “inactive”, the Potency [8] was “inactive” and the Potency [9] was “inactive”.
With `CO[Si](CCCNc1ccccc1)(OC)OC` the Potency [1] was “inactive”, the Potency [2] was “inactive” and the Potency [3] was “inactive”. For the same molecule, the Potency [4] was “inactive”, the Potency [5] was “inactive” and the Potency [6] was “inactive”. The Potency [7] was “inactive”, the Potency [10] was “inactive” and the Potency [8] was “inactive”. The Potency [9] was “inactive”.
In the case of `CSc1ccc(C(=O)c2[nH]c(=O)[nH]c2C)cc1`, the Potency [1] is reported as “inactive”, the Potency [2] is reported as “inactive” and the Potency [3] is reported as “inactive”. The Potency [4] was “inactive”, the Potency [6] was “inactive” and the Potency [7] was “inactive”. The Potency [10] was “inactive”.
For `COc1cc(/C=C/C(=O)O[C@H]2CC[C@]34C[C@]35CC[C@]3(C)[C@@H]([C@H](C)CCC=C(C)C)CC[C@@]3(C)[C@@H]5CC[C@H]4C2(C)C)ccc1O`, the Potency [1] was “inactive”, the Potency [2] was “inactive” and the Potency [3] was “inactive”. The Potency [4] was “inactive”, the Potency [5] was “inactive” and the Potency [6] was “inactive”. The Potency [7] was “inactive”, the Potency [10] was “inactive” and the Potency [8] was “inactive”. The Potency [9] was “inactive”.
With `C1CCCC1` the Potency [1] was “inactive”, the Potency [2] was “inactive” and the Potency [3] was “inactive”. For the same molecule, the Potency [4] was “inactive”, the Potency [5] was “inactive” and the Potency [6] was “inactive”. For the same molecule, the Potency [7] was “inactive”, the Potency [8] was “inactive” and the Potency [9] was “inactive”.
With `CC(C)(C)C(=O)OCOC(=O)[C@@H]1N2C(=O)[C@@H](NC(=O)[C@H](N)c3ccccc3)[C@H]2SC1(C)C` the Potency [1] was “inactive”, the Potency [2] was “inactive” and the Potency [3] was “inactive”. The Potency [4] was “inactive”, the Potency [5] was “inactive” and the Potency [6] was “inactive”. The Potency [7] was “inactive”, the Potency [10] was “inactive” and the Potency [8] was “inactive”. The Potency [9] was “inactive”.
With `CCCCCCCCOc1ccccc1C(=O)Nc1ccc(C(=O)OCC[N+](C)(CC)CC)cc1` the Potency [1] was “inactive”, the Potency [2] was “inactive” and the Potency [3] was “inactive”. For the same molecule, the Potency [4] was 29.8 µM (active), the Potency [6] was “inactive” and the Potency [7] was “inactive”. For the same molecule, the Potency [10] was “inactive”, the Potency [8] was “inactive” and the Potency [9] was “inactive”.
With `Oc1ccc2c(c1)-c1ccccc1C2` the Potency [1] was “inactive”, the Potency [2] was “inactive” and the Potency [3] was 17.2 µM (active). The Potency [4] was “inactive”, the Potency [5] was “inactive” and the Potency [6] was “inactive”. The Potency [7] was “inactive”, the Potency [8] was “inactive” and the Potency [9] was “inactive”.
In the case of `CC(C)=CCOc1ccc(/C=C/C(=O)c2ccc(OCC=C(C)C)cc2OCC(=O)O)cc1`, the Potency [1] is reported as “inactive”, the Potency [2] is reported as “inactive” and the Potency [3] is reported as 26.6 µM (active). The Potency [4] was “inactive”, the Potency [5] was “inactive” and the Potency [6] was “inactive”. For the same molecule, the Potency [7] was “inactive”, the Potency [8] was “inactive” and the Potency [9] was “inactive”.
With `CCCCCOc1ccccc1/C(=C\SC)n1ccnc1` the Potency [1] was “inactive”, the Potency [2] was “inactive” and the Potency [3] was 3.76 µM (active). For the same molecule, the Potency [4] was 5.31 µM (active), the Potency [5] was 7.5 µM (active) and the Potency [6] was “inactive”. For the same molecule, the Potency [7] was “inactive”, the Potency [10] was “inactive” and the Potency [8] was “inactive”. For the same molecule, the Potency [9] was “inactive”.
In the case of `COC(=O)C1=C(C)NC(C)=C(C(=O)OCCc2ccc(N3CCN(C(c4ccccc4)c4ccccc4)CC3)cc2)C1c1cccc([N+](=O)[O-])c1` (centres undefined), the Potency [1] is reported as “inactive”, the Potency [2] is reported as “inactive” and the Potency [3] is reported as “inactive”. The Potency [4] was “inactive”, the Potency [5] was “inactive” and the Potency [6] was “inactive”. The Potency [7] was “inactive” and the Potency [10] was “inactive”.
With `Clc1ccc2nsnc2c1NC1=NCCN1` the Potency [1] was “inactive”, the Potency [2] was “inactive” and the Potency [3] was “inactive”. The Potency [4] was “inactive”, the Potency [5] was “inactive” and the Potency [6] was “inactive”. The Potency [7] was “inactive”.
With `Cc1ccc(O)c2ncccc12` the Potency [1] was “inactive”, the Potency [2] was “inactive” and the Potency [3] was 7.5 µM (active). The Potency [4] was “inactive”, the Potency [6] was “inactive” and the Potency [7] was “inactive”. For the same molecule, the Potency [10] was “inactive”, the Potency [8] was 5.23 µM (active) and the Potency [9] was “inactive”.
